Source: the supplement of paper PMC6135742
Counter-ions that a name gives are not always drawn. ± gives the standard deviation of the averaged measurements. Whole data set: some 2,600 compounds, median “total cell number (DAPI+ nuclei) relative to DMSO vehicle control” near -1.4, cut for the lowest 2% near -23. Shown is part of a subset that was picked to be rich in the lowest values.

Each compound was assayed on jimpy (Plp1 jimpy) mouse iPSC-derived oligodendrocyte progenitor cells (assay: total cell number (DAPI+ nuclei) relative to DMSO vehicle control (SDs above negative control mean); higher = more surviving cells). Settings: 10 µM; 3 days.
Protocol: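 Primary phenotypic screen of >3,000 bioactive compounds (Selleck L1700 and Sigma LO1280 libraries) at a single dose of 10 µM. Compounds were added to jimpy (Plp1 mutant) mouse iPSC-derived OPCs at the start of thyroid hormone-induced oligodendrocyte differentiation, one well per compound in 384-well plates. After 3 days cells were stained for MBP, Sox10 and DAPI and imaged with an Operetta system. MBP+ oligodendrocyte number and total cell number were expressed as the number of SDs above the mean of the DMSO negative control on the same plate (n=16 control wells per plate). Hits were defined as >=4 SD for oligodendrocytes and >=2 SD for total cells.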

| SMILES | total cell number |
| --- | --- |
| Cc1c(C(=O)N2CCOc3ccc(-c4ccc(N)nc4)cc3C2)ccc(S(C)(=O)=O)c1F | -3.21 |
| NOCC(=O)O [O-(Carboxymethyl)hydroxylamine hemihydrochloride] | 1.52 |
| N#Cc1c(O)c2c(-c3ccc(-c4ccccc4O)cc3)csc2[nH]c1=O | 0.298 |
| c1coc(CNc2ncnc3[nH]cnc23)c1 [Kinetin] | 0.658 |
| COc1cc(/C=C(\C#N)C(=O)Nc2nnc(C(F)(F)F)s2)ccc1OCc1ccc(C(F)(F)F)cc1C(F)(F)F | -0.657 |
| Cc1cc(/C=C/C#N)cc(C)c1Nc1ccnc(Nc2ccc(C#N)cc2)n1 [Rilpivirine] | -9.09 |
| Oc1ccc(/C=C/c2cc(O)cc(O)c2)cc1 [Resveratrol] | -2.54 ± 1 |
| CCN(c1nc(N)c(C(=O)NC(=N)N)nc1Cl)C(C)C [5-(N-Ethyl-N-isopropyl)amiloride] | -4.19 |
| O=c1cc[nH]c(=S)[nH]1 [2-Thiouracil] | -0.0444 |
| CS(=O)(=O)c1ccc(C(=O)Nc2ccc(Cl)c(-c3ccccn3)c2)c(Cl)c1 [Vismodegib (GDC-0449)] | -1.63 |
| CNC(=O)Nc1ccc(-c2nc(N3CC4CCC(C3)O4)c3cnn(C4CCC5(CC4)OCCO5)c3n2)cc1 | -8.93 |
| COc1ccccc1N1CCN(CCCNc2c(C)c(=O)n(C)c(=O)n2C)CC1 [Urapidil, 5-Methyl-] | -1.49 |
| CCCCCCCCCCCCCCCCCCOP(=O)([O-])OC1CC[N+](C)(C)CC1 [Perifosine] | -0.796 |
| CN(C)CC(c1ccc(O)cc1)C1(O)CCCCC1 (stereo not given) [Desvenlafaxine Succinate] | -3.69 |
| CN(C)CC(c1ccc(O)cc1)C1(O)CCCCC1 (stereo not given) [Desvenlafaxine] | -0.735 |
| Oc1ccccc1O [Pyrocatechol] | -10.2 |
| Nc1cc(=O)[nH]c(N)n1 [2,4-Diamino-6-pyrimidinone] | -1.65 |
| CC(C)(O)CC[C@@H](O)[C@](C)(O)[C@H]1CC[C@@]2(O)C3=CC(=O)[C@@H]4C[C@@H](O)[C@@H](O)C[C@]4(C)[C@H]3CC[C@]12C [20-Hydroxyecdysone] | -0.544 |
| CC(S)C(=O)NCC(=O)O (stereo not given) [Tiopronin] | -2.65 |
| C=C(C)[C@@H]1CC=C(C(=O)O)CC1 [(-)-Perillic acid] | -1.68 |
| CN(C)c1ccc(-c2nc3ncc(Cl)c(N4CCN(CC(=O)Nc5nccs5)CC4)c3[nH]2)cc1 | 1.85 |
| O=C1CCC(N2C(=O)c3ccccc3C2=O)C(=O)N1 (racemic) [(±)-Thalidomide] | -2.18 |
| O=C1CCC[C@@H]2[C@H]3CCC[N+]4([O-])CCC[C@@H](CN12)[C@@H]34 (stereo not given in full) [Oxymatrine] | -0.222 |
| C#Cc1cccc(Nc2ncnc3cc(OC)c(OCCCCCCC(=O)NO)cc23)c1 | -18.7 |
| COc1cc2c(Nc3ccc(NC(=O)c4ccccc4)cc3)ncnc2cc1OCCCN1CCOCC1 | -26.6 |

| SMILES | total cell number |
| --- | --- |
| COc1cc2c(N3CCN(C(=O)Nc4ccc(OC(C)C)cc4)CC3)ncnc2cc1OCCCN1CCCCC1 [Tandutinib (MLN518)] | -10.3 |
| CCOC(=O)[C@@H](N)Cc1ccc(O)c(O)c1 [L-Dopa ethyl ester] | -2.07 |
| COC1=C2C[C@@H](C)C[C@H](OC)[C@H](O)[C@@H](C)/C=C(\C)[C@H](OC(N)=O)[C@@H](OC)/C=C\C=C(/C)C(=O)NC(=CC1=O)C2=O [Geldanamycin] | -12.3 |
| C=CCNC1=C2C[C@@H](C)C[C@H](OC)[C@H](O)[C@@H](C)/C=C(\C)[C@H](OC(N)=O)[C@@H](OC)/C=C\C=C(/C)C(=O)NC(=CC1=O)C2=O [17-AAG (Tanespimycin)] | -25 |
| CO[C@H]1/C=C\C=C(/C)C(=O)NC2=CC(=O)C(NCCN(C)C)=C(C[C@@H](C)C[C@H](OC)[C@H](O)[C@@H](C)/C=C(\C)[C@@H]1OC(N)=O)C2=O [17-DMAG (Alvespimycin) HCl] | -26.5 |
| CN(NC(=O)CC(=O)NN(C)C(=S)c1ccccc1)C(=S)c1ccccc1 [Elesclomol (STA-4783)] | -1.04 |
| CCC(C)(Oc1ccc(C2(c3ccc(OC(C)(CC)C(=O)O)cc3)CCCCC2)cc1)C(=O)O (stereo not given) [Clinofibrate] | 1.25 |
| N[C@H]1C[C@@H]1c1ccc(-c2cccc(O)c2)cc1 | -3.31 |
| Cc1ccc(C(=O)Cn2c3c(sc2=N)CCCC3)cc1 [Pifithrin-? (PFT?)] | 1.69 |
| OC[C@H]1O[C@@H](n2cnc3c(N[C@H]4CCC[C@@H]4O)ncnc32)[C@H](O)[C@@H]1O | 0.458 |
| CC(Cc1ccc(O)c(O)c1)(NN)C(=O)O (stereo not drawn) [S-(-)-Carbidopa] | -1.61 |
| Cc1cc(Cn2cnc3c2C[C@@H](C(=O)O)N(C(=O)C(c2ccccc2)c2ccccc2)C3)ccc1N | -6.04 |
| O=C(Nc1ccccc1-c1cn2c(CN3CCNCC3)csc2n1)c1cnc2ccccc2n1 | -27.8 |
| C=C1C[C@@]23CC[C@H]4[C@@](C)(CCC[C@@]4(C)C(=O)O)[C@@H]2CC[C@]1(O)C3 [Steviol] | -0.619 |
| Cc1cc(NC(=O)Nc2ccc3c(ccn3C)c2)sn1 | -1.4 |
| CC(C)c1cc(-c2n[nH]c(=O)n2-c2ccc3c(ccn3C)c2)c(O)cc1O [Ganetespib (STA-9090)] | -25.4 |
| CN(C[C@@H]1COCCO1)S(=O)(=O)Nc1ccc2ccc3ncc(-c4cnn(C)c4)cc3c(=O)c2c1 | -9.05 |
| Cc1ccc(C(=O)N(CCCN)[C@@H](c2oc3cc(Cl)ccc3c(=O)c2Cc2ccccc2)C(C)C)cc1 | -15.1 |
| Cc1ccc(C(=O)N(CCCN)[C@@H](c2nc3cc(Cl)ccc3c(=O)n2Cc2ccccc2)C(C)C)cc1 | -27.5 |
| CNC(=O)CN(CCN(CCN(CC(=O)[O-])CC(=O)NC)CC(=O)[O-])CC(=O)[O-].[Gd+3] [Gadodiamide] | -14.9 |
| C=CCNC(N)=S [Allylthiourea] | 6.27 |
| CCc1ccc(OCc2ccccc2C(=O)Nc2ccc3nc(C)cc(N)c3c2)cc1 | -12.5 |
| COc1cc2nccc(Oc3ccc(NC(=O)NC4CC4)c(Cl)c3)c2cc1C(N)=O [Lenvatinib (E7080)] | -9.34 |
| COc1cc2nccc(Oc3ccc(NC(=O)Nc4cc(C)on4)c(Cl)c3)c2cc1OC [Tivozanib (AV-951)] | -23.5 |
| COc1cc(OC)c(NC(=O)Nc2cc(C)on2)cc1Cl | -0.876 |
